Measured values published in article PMC4336329 (PLoS ONE, 2015).
About 14,000 (4.5%) of roughly 310,000 compounds showed an effect of 50% or more. Effects have a minus sign here. The full list was thinned out, with strong results kept by preference.

Target: human ether-à-go-go-related gene (hERG) potassium channel (human, UniProt Q12809)
Assay: primary screen, population patch clamp on CHO cells stably expressing hERG; higher = less effect of the substance
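Note: peak tail current of the secondary pulse compared with the same well before compound.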

Sequence of human ether-à-go-go-related gene (hERG) potassium channel (Q12809 whole entry, looked up): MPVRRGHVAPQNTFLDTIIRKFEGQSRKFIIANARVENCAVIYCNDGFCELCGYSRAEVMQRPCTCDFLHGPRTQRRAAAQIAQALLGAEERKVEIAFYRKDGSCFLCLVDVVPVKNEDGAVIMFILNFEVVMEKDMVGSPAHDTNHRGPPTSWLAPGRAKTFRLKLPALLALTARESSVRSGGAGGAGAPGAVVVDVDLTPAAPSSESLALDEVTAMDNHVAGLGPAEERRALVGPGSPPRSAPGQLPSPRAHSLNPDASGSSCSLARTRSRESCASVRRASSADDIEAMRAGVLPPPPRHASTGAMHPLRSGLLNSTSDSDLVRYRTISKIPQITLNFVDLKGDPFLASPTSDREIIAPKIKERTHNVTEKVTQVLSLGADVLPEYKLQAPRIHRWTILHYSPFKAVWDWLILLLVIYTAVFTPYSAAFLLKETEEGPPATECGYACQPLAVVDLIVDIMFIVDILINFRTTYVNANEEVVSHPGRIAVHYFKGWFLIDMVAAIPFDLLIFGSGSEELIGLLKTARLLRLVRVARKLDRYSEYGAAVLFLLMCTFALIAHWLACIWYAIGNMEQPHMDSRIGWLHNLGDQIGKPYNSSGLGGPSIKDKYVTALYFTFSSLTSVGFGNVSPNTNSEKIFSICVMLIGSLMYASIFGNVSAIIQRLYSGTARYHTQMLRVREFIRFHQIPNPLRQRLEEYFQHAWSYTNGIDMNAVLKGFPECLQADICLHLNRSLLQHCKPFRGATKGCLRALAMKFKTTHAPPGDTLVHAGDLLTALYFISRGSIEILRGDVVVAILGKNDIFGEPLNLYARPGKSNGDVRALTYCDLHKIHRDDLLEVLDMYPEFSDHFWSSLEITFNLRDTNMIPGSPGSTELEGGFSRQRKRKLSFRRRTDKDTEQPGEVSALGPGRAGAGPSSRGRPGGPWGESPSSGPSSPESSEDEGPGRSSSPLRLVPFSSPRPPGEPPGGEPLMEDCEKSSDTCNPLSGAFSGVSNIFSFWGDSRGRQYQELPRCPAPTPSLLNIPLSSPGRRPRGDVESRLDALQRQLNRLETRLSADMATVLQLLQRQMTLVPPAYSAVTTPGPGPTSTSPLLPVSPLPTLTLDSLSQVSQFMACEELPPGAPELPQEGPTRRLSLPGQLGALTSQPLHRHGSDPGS

Structure (SMILES)	hERG current change (%, negative = inhibition) at 10uM [%]
O=C(CSc1nc2ccccc2[nH]1)N1CCCCC1	-2
COc1cc(SC)ccc1C(=O)Nc1cccc(S(=O)(=O)NC2=NCCCCC2)c1	4.08
COc1cc(C(CCN2CCCC(C)C2)c2c(OC)cc(OC)c3c(-c4ccccc4)cc(=O)oc23)cc(OC)c1OC (centres unmarked)	-38.7
CCN(CC(=O)NCc1ccco1)S(=O)(=O)c1ccc(F)cc1	5.61
O=C(CN(Cc1ccc(Br)cc1)S(=O)(=O)c1ccccc1)NCc1cccnc1	-17.2
CC1CCCCC1NC(=O)CCNS(=O)(=O)c1ccc2c(c1)CCC(=O)N2 (centres unmarked)	6.25
O=C(Cc1c(F)cccc1Cl)NC1CCN(Cc2ccccc2)CC1	-0.715
CCOc1ccc(S(=O)(=O)N2CCC(C(=O)NCc3ccccc3CN3CCCC3)CC2)cc1	-64.3
O=C(CN1CCC(n2nnc3cc(F)ccc32)CC1)NCCc1nc2ccccc2[nH]1	-31.6
CN1CCN(CCc2nc3cc(NC(=O)COc4ccc([N+](=O)[O-])cc4)ccc3n2C)CC1	16.1
Cc1c2cnn(CC(=O)N3CCC4(CC3)OCCO4)c(=O)c2c(C)n1Cc1cccc(Cl)c1	1.18
CCNC(=O)N1CCCC(C(=O)c2ccc(OC)c(OC)c2)C1 (centres unmarked)	20.8
CN1CCN(c2ccc([N+](=O)[O-])cc2C(=O)c2ccc(Br)cc2)CC1	-69.5
CCOc1ccccc1NC(=O)CSc1ccc(-c2ccco2)nn1	-16.6
Cn1c(SCc2nc(-c3ccc(Cl)cc3)no2)nnc1-c1ccco1	-53.2
Cc1c(NC(=O)c2ccc(F)cc2)c(=O)n(-c2ccccc2)n1C	11.2
NC(=O)c1ccccc1NC(=O)Nc1ccccc1Cl	11.8
O=C(c1ccc(Br)o1)N1CCN(c2ccccn2)CC1	-19.3
c1cn(CCCNc2ncnc3sc4c(c23)CCC4)cn1	-37.5
O=C(CN1CCN(Cc2ccccc2Cl)CC1)N/N=C/c1cccs1	-20.4
Cc1cccc(C)c1NC(=O)CN(C)C(=O)c1ccc(-n2cncn2)c([N+](=O)[O-])c1	-6.43
COc1ccc(-n2cc(CNCCc3cnc[nH]3)c(-c3cccc(F)c3)n2)cc1	-28.9

Structure (SMILES)	hERG current change (%, negative = inhibition) at 10uM [%]
CCOC(=O)c1[nH]c2ccc(OC)cc2c1NS(=O)(=O)c1ccc(Cl)s1	12.9
CN1C(=S)SC(/[N+]([O-])=C\c2ccccc2)C1(C)C (centres unmarked)	-15.4
COC(=O)CNC(c1ccccc1)c1cc(Br)ccc1NC(=O)CCN1CCOCC1 (centres unmarked)	-31.7
Cc1ccccc1NC(=O)CN1CCN(C(=O)c2ccco2)CC1	-29.4
CC(=O)N/C(=C/c1ccccc1)C(=O)N1CCCCC1	10.3
COc1ccccc1N1CCN(c2ncnc3sc(C)c(-c4ccccc4)c23)CC1	14.2
Cc1cc(Br)ccc1NC(=O)c1ccc(-n2cncn2)c([N+](=O)[O-])c1	12.3
CCOC(=O)Cn1c(=N)n(Cc2ccccc2F)c2ccccc21.Cl	-28.3
C/C=C(\C)C(=O)NCCN1C2=NC[C@H](C(C)C)N2C[C@H]1Cc1ccc(O)cc1	23.1
CC(=O)Nc1ccc(S(=O)(=O)NCCSCc2ccccc2Cl)cc1	2.92
CCOCCCN(C)C1CCN(C(=O)c2oc3ccccc3c2NC(=O)Cc2cccc([N+](=O)[O-])c2)CC1	-75.3
CCC(C)NS(=O)(=O)c1ccc(NC(=O)c2ccc([N+](=O)[O-])cc2Cl)cc1 (centres unmarked)	-88.7
CCCN(CCC)CCCNC(=O)c1cn(CC)c2ccc(S(=O)(=O)N3CCOCC3)cc2c1=O	12.8
CCc1cc2c(=O)nc3n(c2s1)Cc1ccccc1/C3=C(/O)c1ccc(F)cc1	-3.7
COc1ccc(CN2CN(C3CCCC3)CSC2=S)cc1	2.66
CC1CCCCN1CCCNC(=O)c1nn(C)c2c1CSc1ccccc1-2 (centres unmarked)	-67.1
COC(=O)CSc1cc(C)nc2ccc(OC)cc12	1.44
CC(C)C1N=C2c3ccccc3N=C(SCC#N)N2C1=O (centres unmarked)	5.14
COc1ccccc1NC(=O)Cn1c(C)cc(=O)c2cccc(OC)c21	-33.3
CC1(C)C(/C=C/C=C/C=C/C=C2\N(CCCCS(=O)(=O)[O-])c3ccc4ccccc4c3C2(C)C)=[N+](CCCCS(=O)(=O)[O-])c2ccc3ccccc3c21.[Na+]	-15.5
CC1CCCCC1NC(=O)c1cn(C)c2ccc(S(=O)(=O)N3CCCC3)cc2c1=O (centres unmarked)	-0.37
c1ccc(-c2cnc(-c3ccccn3)nn2)cc1	18.6

Structure (SMILES)	hERG current change (%, negative = inhibition) at 10uM [%]
COc1ccccc1C1c2ccc3ccccc3c2Oc2ncn(CCCO)c(=N)c21 (centres unmarked)	-66.6
O=C(CC(NS(=O)(=O)c1ccc(Cl)cc1)c1ccco1)NC1CCCC1 (centres unmarked)	-8
O=C(CN1CCN(C(=O)c2ccco2)CC1)Nc1cc(Cl)ccc1Cl	-60.1
CC(=O)N1CCN(CC(=O)Nc2ccccc2C(=O)NCc2ccc(C)cc2)CC1	-25.4
COc1ccc(CN(CCC(c2ccc(F)cc2)C2CCOC(C)(C)C2)C(=O)c2ccco2)cc1 (centres unmarked)	-52.1
COc1ccc(-c2cc(N3CCCC3)n3ncnc3n2)cc1	-64.5
CCCc1cc(=O)oc2cc(C)cc(OCC(=O)NCCN3CCOCC3)c12	6.05
O=C(N/C(=C\c1cccc([N+](=O)[O-])c1)C(=O)N1CCOCC1)c1ccc([N+](=O)[O-])cc1	12.5
CCN(CC(=O)NCc1ccco1)S(=O)(=O)c1ccc(OC)cc1	3.31
O=C(c1cc([N+](=O)[O-])ccc1N1CCOCC1)N1CCN(S(=O)(=O)c2ccc(F)cc2)CC1	-32.5
COc1cccc(CNC(=O)c2ccccc2SCC(=O)N2CCCC2)c1	-22.7
CCN(CC)S(=O)(=O)c1ccc2c(c1)nc(SCC(=O)N1CCOCC1)n2-c1ccccc1OC	-31.1
O=C(O)c1cc2nc(-c3ccccc3)cc(-c3ccccc3)n2n1	6.39
CCOc1ccc(NC(=O)c2c(NC(=O)CN3CCCC3)sc3c2CCC3)cc1	-3.84
COc1ccc(C(C)NC(=S)NCc2ccc(F)cc2)cc1OC (centres unmarked)	-5.63
COc1ccc(C)cc1NC(=O)c1cc(S(=O)(=O)N2CCCCC2)ccc1N1CCOCC1	-39.2
NC(=O)C1(N2CCCCC2)CCN(C(=O)c2ccc(-n3cnnn3)cc2)CC1	-30.6
CC(C)(C)c1ccc(-n2ncc3c2CCCC3NC(=O)c2csnn2)cc1 (centres unmarked)	1.88
CC(C)(CN1CCCCC1)NS(=O)(=O)c1ccc(Cl)cc1	-13.4
CCN1CCN(c2ccc(S(=O)(=O)N3CCCCC3)cc2NC(=O)c2ccc(C)o2)CC1	-75.7
CC(=O)N1CCN(C(=O)CSc2nc3c(cnn3-c3ccccc3)c(=O)[nH]2)CC1	-9.1
Cc1nc2nc[nH]n2c(=O)c1CCC(C)C	4.34

Structure (SMILES)	hERG current change (%, negative = inhibition) at 10uM [%]
Cc1ccc(C2CC(=O)N3CN(c4ccc(Br)cc4)CSC3=C2C#N)o1 (centres unmarked)	11.1
CCN(c1ccccc1)S(=O)(=O)c1cccc(C(=O)NCC(c2ccco2)N2CCCC2)c1 (centres unmarked)	-59.3
CNc1cnn(-c2ccc(C)cc2)c(=O)c1Sc1ccc(C)cc1	-8.7
O=C(Nc1ccccc1Cl)c1cnccn1	2.9
OC(COc1ccc2cc(Br)ccc2c1)CN1CCN(c2ccccn2)CC1 (centres unmarked)	1.85
CCCc1c(C(=O)NNc2cc(C(F)(F)F)ccc2Cl)cnn1-c1ccccc1	0.78
COc1ccc(Br)c(C(=O)N2CCN(S(=O)(=O)/C=C/c3ccccc3)CC2)c1	-58.8
CCO[C@@H]1OC(C(=O)N2CCCCCCC2)=C[C@H](c2ccc(C(F)(F)F)cc2)[C@H]1CCCO	-21.4
Cc1ccc(S(=O)(=O)NCCNC(C)c2ccc(Br)cc2)cc1 (centres unmarked)	-42.5
CCOC(=O)N1CCN(C(=O)c2cnc3n(c2=O)CCS3)CC1	7.34
CCOc1ccc(-c2csc3nc[nH]c(=O)c23)cc1	14.9
CCOc1ccccc1CN1CCN(C2CCN(c3ccccc3F)CC2)CC1CCO (centres unmarked)	-71.6
Cc1ccc(-c2nc(CN3CCCCC3CCN3CCCC3=O)c(C)o2)o1 (centres unmarked)	-51.5
Cc1ccc2oc(=O)cc(CN3CCOCC3)c2c1	-8.53
O=[N+]([O-])c1ccc(-c2cnc(NO)nc2)cc1	-28
CCOc1ccc(N2C(=O)c3ccc(C(=O)OCC(=O)N(CC)C4CCS(=O)(=O)C4)cc3C2=O)cc1 (centres unmarked)	-22.3
O=[N+]([O-])c1cccc(S(=O)(=O)c2ccc(NCCOCCO)c([N+](=O)[O-])c2)c1	-38.3
Cc1ccc(C(=O)NCCCn2ccnc2)cn1	4.36
Nc1nc(N2CCCCC2)nc(N(c2ccccc2)c2ccccc2)n1	17.1
CC(C)C[C@H]1CN=C(Nc2ccccc2)N1CC1CCCC1	-24
